The panel holds about 83,000 compounds, 20% with a hit somewhere; the sample as a whole holds those more often.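 Treatment: one concentration, 48 hours, 96-well format. Scoring: percent growth, with anything below 10 considered active.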 Values without a mark were called inactive. The source made the active and inactive calls.
Assays:
Experiment in all cases: NCI-60 one-dose screen, 48 h (100 = growth as untreated, 0 = no growth, -100 = all killed)
Settings in all cases: 10 µM unless noted
DU-145 prostate = tested on: DU-145 prostate
K-562 leukemia = tested on: K-562 leukemia
MALME-3M melanoma = tested on: MALME-3M melanoma
MDA-MB-231 breast = tested on: MDA-MB-231 breast
RXF 393 renal = tested on: RXF 393 renal
SF-268 CNS = tested on: SF-268 CNS
SF-295 CNS = tested on: SF-295 CNS
SF-539 CNS = tested on: SF-539 CNS
UACC-257 melanoma = tested on: UACC-257 melanoma
M14 melanoma = tested on: M14 melanoma
HCT-15 colon = tested on: HCT-15 colon
HT29 colon = tested on: HT29 colon
SNB-75 CNS = tested on: SNB-75 CNS
SNB-19 CNS = tested on: SNB-19 CNS
U251 CNS = tested on: U251 CNS
PC-3 prostate = tested on: PC-3 prostate
SK-MEL-5 melanoma = tested on: SK-MEL-5 melanoma
UACC-62 melanoma = tested on: UACC-62 melanoma
LOX IMVI melanoma = tested on: LOX IMVI melanoma
SK-MEL-28 melanoma = tested on: SK-MEL-28 melanoma

SMILES | growth (DU-145 prostate) | growth (K-562 leukemia) | growth (MALME-3M melanoma) | growth (MDA-MB-231 breast) | growth (RXF 393 renal) | growth (SF-268 CNS) | growth (SF-295 CNS) | growth (SF-539 CNS) | growth (UACC-257 melanoma) | growth (M14 melanoma) | growth (HCT-15 colon) | growth (HT29 colon) | growth (SNB-75 CNS) | growth (SNB-19 CNS) | growth (U251 CNS) | growth (PC-3 prostate) | growth (SK-MEL-5 melanoma) | growth (UACC-62 melanoma) | growth (LOX IMVI melanoma) | growth (SK-MEL-28 melanoma)
CCN1C(=O)N(CC)C2C1NC(=S)N2/N=C/C=C/c1cccs1 (stereo not given) | 23% | 11.2% | 45.5% | 26.6% | -5.1% (active) | 66.2% | 16.2% | -16% (active) | 63.1% | 12.3% | 15.5% | 5.58% (active) | 1.94% (active) | 27% | 18.4% | 35.2% | 23.4% | 24.5% | 26.7% | 49.2%
Nc1ncc(-c2ccc3ncnc(N4CCc5cc(F)c(Cl)cc54)c3c2)cn1 | 33.4% | 61.4% | 53.6% | 30% | 1.88% (active) | 39.8% | 56.2% | 48.5% | 67.6% | 61.1% | 44.2% | 41.8% | -6.4% (active) | 59.6% | 54.8% | 28.3% | 59.9% | 23.8% | 37.6% | 65.1%
CC(=O)CC(=O)c1ccccc1.[Cu+2] | 98.4% | 99% | 95.2% | 96.5% | 125% | 118% | 105% | 105% | 102% | 107% | 94.3% | 106% | 121% | 96.6% | 105% | 96.8% | 82.8% | 95.8% | 83.9% | 105%
CC(=O)OCCOc1cc(Cl)c(Cl)cc1Cl | 105% | 102% | 114% | 94.3% | 102% | 99.4% | 95% | 107% | 102% | 103% | 104% | 103% | 102% | 103% | 99.2% | 98.3% | 99.5% | 98.3% | 101% | 113%
COc1ccc(-c2nc(SCCC(C)C)nc(N/N=C(/C)c3ccc(N)cc3)c2C#N)cc1 | 97.1% | 94.3% | 104% | 82.3% | 86.2% | 92% | 102% | 87.9% | 102% | 111% | 97.6% | 104% | 81.4% | 81.6% | 90.3% | 96.5% | 99.5% | 87.5% | 91.6% | 121%
CO[C@]12C=C/C(=C(/C(=O)OCc3cccnc3)C(=O)CCCCCCCC[C@]3(OC)C=C/C(=C(/C(=O)OCc4cccnc4)C(=O)CCCCCCCC1)O3)O2 | -95.3% (active) | 0.254% (active) | -38.4% (active) | -38.3% (active) | -75.4% (active) | -72.1% (active) | -79.1% (active) | -55.2% (active) | -43.2% (active) | -47% (active) | -78.5% (active) | -32.3% (active) | -79.6% (active) | -90.5% (active) | -64.2% (active) | -51.6% (active) | -92.9% (active) | -82.5% (active) | -82.3% (active) | -86.3% (active)
CC(C)(C)CC(C)(C)Nc1c(-c2c(O)c3ccccc3oc2=O)nc2sccn12 | 113% | 101% | 94% | 93% | 103% | 105% | 98.8% | 101% | 81.4% | 97.2% | 100% | 97% | 108% | 97% | 97.7% | 92.6% | 96.9% | 90.7% | 99.7% | 102%
Cc1cccc(C)c1NC(=O)Nc1ccccc1 | 9.29% (active) | 102% | 98.4% | 96.9% | 87.3% | 96.1% | 66.7% | 108% | 98.2% | 109% | 25.5% | 27.3% | 108% | 90.8% | 77.4% | 70.7% | 101% | 71.6% | 69.8% | 108%
